# Measurements as given in publication PMC9838217, “Structure of SALL4 zinc finger domain reveals link between AT-rich DNA binding and Okihiro syndrome”.
# Biological target: T1, SALL4 ZFC4 WT (HT-SELEX) (Mus musculus, UniProt Q8BX22 870-940)
# T1 sequence: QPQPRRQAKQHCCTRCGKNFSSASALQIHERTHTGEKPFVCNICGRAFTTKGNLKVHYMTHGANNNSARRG
# Assay: HT-SELEX; high values mean tight binding
# Settings: protein: recombinant; vector His6-GST; dsDNA, one strand shown
# How it was run: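 Up to 6 cycles of selection were run in triplicate. In each, purified recombinant mouse SALL4 zinc finger cluster 4 (residues 870–940, 1 µg) was incubated with library DNA (1.5 µg first cycle, 200 ng later) in 100 µl of 10 mM Tris–HCl pH 7.5, 50 mM NaCl, poly(dI-dC), DTT for 10 min at room temperature, then complexes were captured on Ni2+ beads, washed and PCR-amplified; final pools were MiSeq-sequenced and scanned for 6-mers. Binding signal is each canonical k-mer's read fraction as fold change versus the initial random library.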
row,Sequence,binding signal
1,CAACTC,0.778 ± 0.0269 fold-change vs cycle 0
2,TGACAA,1.16 ± 0.0336 fold-change vs cycle 0
3,CGAACA,0.588 ± 0.0204 fold-change vs cycle 0
4,ATATTA,4.97 ± 0.422 fold-change vs cycle 0
5,AGAACA,1.26 ± 0.0155 fold-change vs cycle 0
6,ATGATC,1.37 ± 0.0972 fold-change vs cycle 0
7,CGCATA,0.489 ± 0.0286 fold-change vs cycle 0
8,CTCAGC,0.369 ± 0.0266 fold-change vs cycle 0
9,CAGAGA,0.765 ± 0.0216 fold-change vs cycle 0
10,ATGCTC,0.663 ± 0.0343 fold-change vs cycle 0
11,CGATAC,0.695 ± 0.052 fold-change vs cycle 0
12,ACTGCT,0.712 ± 0.054 fold-change vs cycle 0
13,CCTGAA,0.792 ± 0.0306 fold-change vs cycle 0
14,ACTGTA,1.35 ± 0.031 fold-change vs cycle 0
15,ACATCT,1.34 ± 0.0364 fold-change vs cycle 0
16,CAATGA,1.32 ± 0.056 fold-change vs cycle 0
17,CACGAG,0.41 ± 0.0151 fold-change vs cycle 0
18,AATAAG,2.35 ± 0.133 fold-change vs cycle 0
19,CCTAGC,0.4 ± 0.0405 fold-change vs cycle 0
20,GAAGAA,1.38 ± 0.0779 fold-change vs cycle 0

row,Sequence,binding signal
1,CCTAGG,0.46 ± 0.0474 fold-change vs cycle 0
2,ACCTCC,0.552 ± 0.031 fold-change vs cycle 0
3,CATAGC,0.663 ± 0.0317 fold-change vs cycle 0
4,CTGCAG,0.318 ± 0.0345 fold-change vs cycle 0
5,TGAGCA,0.639 ± 0.0443 fold-change vs cycle 0
6,AGCTAT,1.19 ± 0.0625 fold-change vs cycle 0
7,GAACCC,0.462 ± 0.0176 fold-change vs cycle 0
8,ACCTGC,0.368 ± 0.0272 fold-change vs cycle 0
9,ACCGTG,0.361 ± 0.00928 fold-change vs cycle 0
10,GAACCA,0.766 ± 0.0201 fold-change vs cycle 0
11,AGCAGA,0.694 ± 0.0089 fold-change vs cycle 0
12,AATATA,4.74 ± 0.532 fold-change vs cycle 0
13,ATTAGC,1.14 ± 0.0454 fold-change vs cycle 0
14,CACACC,0.375 ± 0.0351 fold-change vs cycle 0
15,ACTTAG,1.38 ± 0.0593 fold-change vs cycle 0
16,GAATAC,1.29 ± 0.026 fold-change vs cycle 0
17,CCTGTA,0.809 ± 0.0421 fold-change vs cycle 0
18,CGGTGA,0.364 ± 0.0107 fold-change vs cycle 0
19,CCTTGC,0.381 ± 0.0117 fold-change vs cycle 0
20,AAGTGC,0.551 ± 0.0359 fold-change vs cycle 0
